# Laboratory results published in the supplement of paper PMC5940239.
# Tested on: Madurella mycetomatis MM55
# Test: percent growth relative to solvent control; higher = less inhibition, active = 20 or less
# Settings: 100 µM; 7 days
row,Structure (SMILES),percent growth
1,Clc1ccc(CCNc2cc(-c3ccccc3)nc3ncnn23)cc1,108% (inactive)
2,Clc1cccc(C(c2ccc(CN3CCNCC3)cc2)n2ccnc2)c1 (centres undefined),115% (inactive)
3,Cc1nn(C)cc1C(C)Nc1nncc(-c2ccc(C(F)(F)F)cc2)n1 (centres undefined),61.9% (inactive)
4,O=C(c1[nH]nc2c1CCCC2)N1CCN(Cc2ccc3c(c2)OCO3)CC1,81.8% (inactive)
5,Cn1ncc2c(N3CCOCC3)nc(NCCc3c[nH]c4ccccc34)nc21,37.3% (inactive)
6,CC(C)C(NC(=O)Cc1cccc2ccccc12)C(=O)Nc1cccc(C#N)c1 (centres undefined),121% (inactive)
7,Nc1ncc(-c2cn[nH]c2)cc1-c1nc2cc(Cl)cnc2[nH]1,127% (inactive)
8,COc1ccc(-c2nc(-c3cccc(NC(=O)Cc4ccc(F)cc4)c3)no2)cc1OC,95% (inactive)
9,O=C(NCCN1CCCC1)c1cc(NCCCCN2CCC(F)(F)CC2)nc2ccc(Cl)cc12,61.8% (inactive)
10,COc1ccc2nc(C)cc(OCC(=O)NCc3ccccc3)c2c1,83.4% (inactive)
11,CC(C)(C)OC(=O)N1CCN(c2nccc(-c3ccc(-c4ccc(Cl)cc4)s3)n2)CC1,103% (inactive)
12,CC(=O)Oc1ccccc1C(=O)Nc1ncc([N+](=O)[O-])s1,104% (inactive)
13,Cc1cnc(CCNC(=O)c2cc(-c3ccc(Cl)cc3)cs2)[nH]1,94.3% (inactive)
14,CCc1nc2ccccc2n1CC(O)COc1cc(C)ccc1Cl (centres undefined),93.7% (inactive)
15,CC1(COc2ccc(N3CCC(Oc4ccc(OC(F)(F)F)cc4)CC3)cc2)Cn2cc([N+](=O)[O-])nc2O1 (centres undefined),111% (inactive)
16,O=C(Nc1ccc2c(c1)B(O)OC2)c1ccccc1C(F)(F)F,150% (inactive)
17,CC1CC1C(=O)NC1CCN(CC2(c3ccccc3)CCCCC2)CC1 (centres undefined),92.9% (inactive)
18,Nc1ncnc2c1ncn2C[C@@H](O)[C@@H](O)C(=O)O,134% (inactive)
19,Cc1ccc(-c2cc(C(=O)Nc3cccnc3)c3cc(Br)ccc3n2)cc1,90.5% (inactive)
20,CO[C@@H](C(=O)N1Cc2[nH]nc(NC(=O)c3ccc(N4CCN(C)CC4)cc3)c2C1)c1ccccc1,157% (inactive)

row,Structure (SMILES),percent growth
1,O=C(Nc1ccccc1-c1nc2c(C(=O)O)cccc2o1)c1ccccc1,94% (inactive)
2,Cc1cc(Nc2ccncc2)n2nc(C)c(-c3ccccc3Cl)c2n1,103% (inactive)
3,O=C1[C@@H](Oc2ccccc2)[C@@H](c2ccc(Cl)cc2)N1CCn1cnc2c(NCc3ccccc3)ncnc21,98.5% (inactive)
4,NCCC(O)C(=O)N[C@@H]1C[C@H](N)[C@@H](OC2O[C@H](CN)[C@@H](O)[C@H](O)[C@H]2O)[C@H](O)C1OC1O[C@H](CO)[C@@H](O)[C@H](N)[C@H]1O (some centres undefined),102% (inactive)
5,CS(=O)(=O)c1ccc(C(=O)N(CC2CCCO2)c2nc3ccccc3s2)cc1[N+](=O)[O-] (centres undefined),110% (inactive)
6,Cc1cc(O)nc(-n2nc(C)cc2C)n1,66.4% (inactive)
7,O=C(OCc1ccccc1)N1CCC(c2cc(-c3ccncc3)c(-c3ccc(F)cc3)[nH]2)CC1,117% (inactive)
8,C[C@H]1COc2c(N3CCN(C)CC3)c(F)cc3c(=O)c(C(=O)O)cn1c23,89.5% (inactive)
9,CCc1ccc(C(NCc2nc(N)nc(N(C)C)n2)C(C)C)cc1 (centres undefined),49.1% (inactive)
10,COc1ccccc1C(C)NCC(=O)Nc1cc(C(F)(F)F)ccc1Cl (centres undefined),28.7% (inactive)
11,COc1nc2ccc(Br)cc2cc1[C@@H](c1ccccc1)[C@@](O)(CCN(C)C)c1cccc2ccccc12,100% (inactive)
12,CS(=O)(=O)c1cccc(-c2cnc3[nH]cc(-c4ccc(CCC(=O)O)cc4)c3c2)c1,95.9% (inactive)
13,Cc1ccc(NC(=O)c2cc(S(=O)(=O)NC(C)(C)C)ccc2C)nc1,78.4% (inactive)
14,C[C@]1(O)C[C@@H](c2nc(-c3ccc4ccc(-c5ccccc5)nc4c3)c3c(N)nccn32)C1,133% (inactive)
15,CNc1snc(C)c1C(=O)NCCOc1ccc(OC)cc1,92.2% (inactive)
16,Cc1cc2ccccc2n1CC(=O)N1CC(C(=O)N2CCCCC2)Oc2ccccc21 (centres undefined),82.1% (inactive)
17,Nc1ncnc2c1ncn2[C@@H]1O[C@H](COS(=O)(=O)NC(=O)c2ccccc2O)[C@@H](O)[C@H]1O,60.6% (inactive)
18,NS(=O)(=O)c1cccc(-c2ccc3ncc(N4CCOCC4)nc3c2)c1,106% (inactive)
19,OC[C@H]1O[C@@H](n2c3ccc(Cl)cc3c3c(-c4cc5ccccc5o4)ncnc32)C(O)[C@H]1O (some centres undefined),121% (inactive)
